Data as given in PubChem BioAssay AID1347426 (Functional Genomics Laboratory (NCATS/FGL), 2020).
Hit rate of the full screen: of about 31,000 sequences, about 1,400 (4.5%) were called active. The entries come from a sample that favours actives as a whole. Unmarked numbers belong to inactive results.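 How the source made its calls: active means median seed-adjusted z-score above 1 or below -1; inactive means the rest.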

Experiment: Novel Modifiers of Survival Motor Neuron (SMN) Protein: Gene Identification via Genome-wide siRNA Screen;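 further: luminescence tracks full-length SMN protein made from the SMN2 reporter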
Details: HEK293T SMN2-luciferase reporter, siRNA knockdown, 72 h; actives lie on both sides
Summary of the method: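 siRNA screen, 10418 genes ×3 siRNAs; 1 pmol/well, lipid reverse transfection into HEK293T SMN2-luc reporter line. 72 h, 37 °C, 5% CO2; ONE-Glo readout. Data: neg-ctrl normalized, log10, MAD; hit = MAD >1.0 or < -1.0.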

| Sequence | median seed-adjusted z-score |
| --- | --- |
| GCUGUUACCUCGACGAGUATT against TSC2 | 1.11 (active) |
| CCGACUACUCCAACGAGAATT against MASP2 | -0.137 |
| ACACCAGCCUUGCACCUGATT against NCR1 | -0.26 |
| GAUUCGUUCUUCUACAACUTT against PSMD2 | -1.44 (active) |
| AAAUCCUUGGGUCAACAUUTT against NOX1 | -0.221 |
| GAAAAACGGUGACCGUCAATT against MYO9B | -0.0287 |
| GGCAGAUCCUGACCUUUGATT against PRMT7 | 0.204 |
| GGGCACGGGUGAUAUGAAUTT against CTDP1 | -2.29 (active) |
| AGAGGAACUUUAUUCUUGATT against HNRNPUL2 | -0.0273 |
| CCACAAUAUCUCUAACAGATT against GUCY1A2 | -0.186 |
| GACAGGUACUUCUAAGUCATT against AHSA1 | 0.489 |
| GAUUGGUGGUUGGAACAUUTT against ECE2 | 0.794 |
| CCUCUAACCUUAGAUGAAATT against GTF2E2 | -1.32 (active) |
| GGAAAGACAUGUAAGAGCATT against BMP8B | 0 |
| CAACCUCACUGACCGGCAATT against HOXD11 | -0.185 |
| CCCUUAGACUCUAAGCCCATT against HSD17B14 | 0.386 |
| CGCAAAAAGGCAGACGAAATT against DUX5 | -0.295 |
| CCAAGCCUCUUUCCUACAATT against GPR52 | -1.17 (active) |
| CGUCGAAUGUUUAAAGUCUTT against ITFG1 | -0.417 |
| GCCCACAUGUUUAAGGACATT against KCTD9 | 1.31 (active) |
| GCCUGCAAGUGAAGCGGAATT against PRMT1 | -0.596 |
| CGAUUUGAAGGUCCAUAUATT against DNAJC2 | -0.0357 |

| Sequence | median seed-adjusted z-score |
| --- | --- |
| CGGAGAAGAUGUUCGCCGATT against SIL1 | 0.0292 |
| GCAAGACCAUCAACAAGAUTT against CHRNE | 0.349 |
| GACUCAUCGUGAUGAGAUUTT against SLC7A9 | 0.194 |
| GAGUUGUCGACACCACUUATT against PROS1 | 0.436 |
| GCCUGGAAUUCUACCGCUATT against SLC29A1 | 0.117 |
| CACCGUCUGAGAUAAUAGATT against LST-3TM12 | -0.109 |
| GUUCGAAUCAAGAACCCUATT against NT5C3 | -0.456 |
| GAGCGUACCAAGGAUCUAATT against HDLBP | -1.18 (active) |
| GCAGCUCACUUAAGGCCUATT against VPS18 | 0.181 |
| GGAUAGAUGUUUCUAUCAATT against SUZ12 | -1.65 (active) |
| CAACCUAUCAUAUCUGUUUTT against SLC22A16 | 0.0878 |
| GAAAUGGACCAGACACUAATT against POU2F2 | 0.163 |
| GGAAACUUCUCACCUAUGATT against MAGED1 | 0.524 |
| GAACAUAUGUGAUGACCGUTT against CDH2 | -0.235 |
| CCAAGAAACUGCGAGACAATT against CNGA2 | -0.0447 |
| CCAGUUUCAUUAUACAUCATT against ZNF211 | -0.173 |
| GGUUAGGGCUUGACCCAAATT against HIBADH | 0.234 |
| AGCUCACCAGAGAAAUUUUTT against CHDH | 0.0241 |
| GCACCAUUCUAACAAUGGATT against NANS | -1.54 (active) |
| GGAGAUCUGCUACUAAACATT against PSMD6 | -1.03 (active) |
| CCACCAAUGUAGUCUAUCATT against PAPSS2 | -0.201 |
| GUACAGGGAGCAGAUCAAATT against HRAS | -0.85 |

| Sequence | median seed-adjusted z-score |
| --- | --- |
| GGAUCUUGAAUUCAACUAUTT against TLR8 | 0 |
| GGAGUUUCCAGAUCUCAAATT against LGR6 | 0.237 |
| GCAGUUGAAUUAUCACAGUTT against UQCRFS1 | -1.28 (active) |
| GAAUGGUCCUAAAACACCATT against NFE2L2 | -0.596 |
| GAGUCACAUUUGAGGUUCATT against CSF2RA | -0.227 |
| CACCAACUAAUGUUACAAUTT against IFNGR1 | -0.279 |
| GGUGUAAUAAUGUCCUUUATT against SNRPF | -2.66 (active) |
| GCUAUAAGGUGGAACGGCATT against POLR2A | -3.81 (active) |
| GUCUCAAUCUAAUAAGGAATT against TTLL1 | 0.322 |
| CCUUCUACAACACCAAGAATT against AGPAT2 | 0.38 |
| GCGAAUCCAGGAUCAAGAATT against TRIP4 | -0.0385 |
| GGACGCAGGUUUCUGUUUATT against CHRFAM7A | 0.115 |
| GCUCAUUGUACAUCUCAGATT against ZNF26 | 0 |
| GGCAUUAUCUGGAUCACUUTT against PATE1 | 1.21 (active) |
| GGACAAGAUUGGUGGGUUATT against PEX1 | 0.227 |
| CUACUACUUUAAUCCCUAATT against FDFT1 | -0.143 |
| GUCACUAGCUUAUCUUGAATT against VEGFA | 0.495 |
| CCAGUACGCUAUGGACGUATT against MDN1 | 0.187 |
| UGGAGAGACUUAUCCAAGATT against CKMT1B | -0.929 |
| GGGCCUUUCUUGGACUGAUTT against PHF7 | 0.425 |
| GGAUUUGCCUUACCACUAATT against PPP2R5C | 1.14 (active) |
| UCAACUGACUCAUACCUGUTT against KCNMB1 | -0.465 |

| Sequence | median seed-adjusted z-score |
| --- | --- |
| AGCUCACACUAUGCAUUGATT against KRTAP2-2 | -0.212 |
| CGGUCCAAAUUGAAAGCGATT against STX1B | 0.229 |
| CAGUCUUCAUUGCUACUAATT against NFE2L2 | -0.596 |
| GGAGCUUCCCUAUAGUGAATT against HDAC3 | 0.579 |
| CCACCUGUACAGCACGGUATT against TGFB1I1 | 0.887 |
| GGCUCCUUAUAUGACUAUUTT against ACVR1C | -0.0005 |
| GGCACUAAGUUUGACCGGATT against AQR | -1.56 (active) |
| CGAGUUAGCAAGUUCAGCATT against CTRL | 0.0758 |
| AGCUGAUGUUCGAGCAGUATT against ACTL6B | 0.0703 |
| GGAGGUACGUGGAAAAGCATT against ORC3L | -0.254 |
| GCUUCUCAUGGGAUCAAAATT against PGCP | 0.145 |
| CAAUAGGAUUAUCAUGAGATT against MRS2 | 1.38 (active) |
| AGAACAUCAUCGCGCGGGATT against FOXB1 | 0.223 |
| GAACUUAUAAGUGCAGCAATT against ZNF547 | 0.099 |
| GAGCUUCAACUAACAGGAATT against NUPL2 | 0.134 |
| GCACUUUACUAGGUCUAGATT against NANOS1 | 0.369 |
| AGUCUGUUGGUGCACAAAATT against MDM2 | 0.258 |
| AAAAGAGACUGAUCAUCCATT against NR2F6 | -0.681 |
| GCAUUAGGUUCACUAAAUATT against GPR160 | -0.278 |
| CCCUUACCUUAAUCGACGATT against CRB1 | 0 |
| CAUCAACGAAGGAAAUAUATT against CD27 | 0.5 |
| CCAUCUAGAGUAUCACGCATT against CYGB | -0.34 |

| Sequence | median seed-adjusted z-score |
| --- | --- |
| GGAUAAGGACGACCAGAUUTT against HPCAL4 | 0.282 |
| CCCACUAUGCAAAAUGUAATT against PCMT1 | 0.139 |
| CAAAUACCGUUAAGCUGGATT against HBA1 | -1.03 (active) |
| AGCUACUAGUGGAGCAGAATT against BAT1 | -1.49 (active) |
| CCAUGUUACCAUACAAUAATT against MXD1 | -0.763 |
| GAAGGUUUCUGUGCCCUCATT against SLC4A9 | 0 |
| CAAAGAACCUAUCCGCUUATT against GGA2 | -0.142 |
| GCUCUGAGGGAGUAUCGAATT against TROVE2 | 0.399 |
| CUAAGGAAGUAGUUGAUUATT against HADHB | -0.188 |
| GCUGCUGAAAGAUAUGAAATT against SPCS3 | 0.417 |
| GGGUUACCCUGGUCAUUAATT against ZNHIT2 | -0.339 |
| GCACAAUUGAAAACUUCAATT against CYSLTR2 | 0.0461 |
| GGAUGUAAGCCUGACCAUATT against ZNF784 | 0.291 |
| CCGUCACAGUAGAGACUAUTT against LRRC4C | -0.122 |
| GGAUGUUUCCUACCUAUAUTT against FOLR1 | -1.31 (active) |
| GCAGAGCAAUGGGAGAGAATT against EPHB4 | -0.143 |
| GCCUUCUGAUGGUAGAUCUTT against RANBP17 | -0.123 |
| GAGUGUAACUGCAACCAGATT against NTNG2 | 0.403 |
| AAACAAUUCCAGUCCAGUUTT against IL8RA | 0.316 |
| GCCGGUGCUUUAUCUCAUUTT against GPR87 | 0.237 |
